The record followed here is article PMC7862700, “An all-to-all approach to the identification of sequence-specific readers for epigenetic DNA modifications on cytosine”.

What all share (assay): DAPPL (digital affinity profiling via proximity ligation, sequencing); 10 mM Tris-HCl pH 7.5, 50 mM NaCl, 1 mM DTT, 4% glycerol, room temperature, 30 min; GST-TFs on glutathione beads, 16-mer random dsDNA library, 0.1% formaldehyde crosslink after washing; high values mean tight binding
What all share (conditions): protein: recombinant; tags: N-terminal GST; dsDNA, one strand shown

Assay [1] deals with T1, FLI1 (Homo sapiens, UniProt Q01543 1-452).
T1 sequence: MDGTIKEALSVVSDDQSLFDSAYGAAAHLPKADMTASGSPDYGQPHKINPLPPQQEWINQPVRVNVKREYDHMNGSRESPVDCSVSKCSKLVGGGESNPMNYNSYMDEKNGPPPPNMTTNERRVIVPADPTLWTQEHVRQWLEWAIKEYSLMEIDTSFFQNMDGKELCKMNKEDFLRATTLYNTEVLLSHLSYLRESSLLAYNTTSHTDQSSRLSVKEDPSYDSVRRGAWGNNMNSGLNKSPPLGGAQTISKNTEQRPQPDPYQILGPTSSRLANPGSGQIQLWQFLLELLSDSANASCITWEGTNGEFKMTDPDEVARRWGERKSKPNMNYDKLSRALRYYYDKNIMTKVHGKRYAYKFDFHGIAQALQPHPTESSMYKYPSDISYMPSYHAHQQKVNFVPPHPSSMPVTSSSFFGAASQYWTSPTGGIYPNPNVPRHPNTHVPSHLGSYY
The procedure, abridged: (§1)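 GST fusions of human transcription factors were expressed in yeast and captured with glutathione beads. Once given DNA barcodes and pooled alongside a tag-only sample, they were incubated for 30 min at room temperature with 200 nmole of a random double-stranded 16-mer DNA library in Tris/NaCl/DTT/glycerol buffer, then washed, crosslinked (0.1% formaldehyde), proximity-ligated, PCR-amplified and sequenced on an Illumina NextSeq500. The binding signal of each hexamer is its read frequency for a factor divided by its frequency for the tag-only sample.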

Assay [2] addresses T2, ELK1 (Homo sapiens, UniProt P19419 1-428).
T2 sequence: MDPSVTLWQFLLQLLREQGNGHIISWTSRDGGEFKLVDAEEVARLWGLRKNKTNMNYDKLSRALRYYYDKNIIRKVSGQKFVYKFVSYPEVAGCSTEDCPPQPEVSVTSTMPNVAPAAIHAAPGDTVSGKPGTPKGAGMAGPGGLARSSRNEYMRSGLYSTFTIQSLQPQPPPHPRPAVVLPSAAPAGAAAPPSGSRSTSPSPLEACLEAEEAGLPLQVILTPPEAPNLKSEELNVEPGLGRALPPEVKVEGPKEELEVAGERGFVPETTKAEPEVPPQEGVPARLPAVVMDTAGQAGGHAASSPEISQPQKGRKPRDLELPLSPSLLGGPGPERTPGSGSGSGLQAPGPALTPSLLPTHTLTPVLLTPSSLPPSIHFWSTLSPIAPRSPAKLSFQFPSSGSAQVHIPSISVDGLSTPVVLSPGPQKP
The gist of the method:
as §1

In assay [3] the target is T3, GABPA (Homo sapiens, UniProt Q06546 1-454).
T3 sequence: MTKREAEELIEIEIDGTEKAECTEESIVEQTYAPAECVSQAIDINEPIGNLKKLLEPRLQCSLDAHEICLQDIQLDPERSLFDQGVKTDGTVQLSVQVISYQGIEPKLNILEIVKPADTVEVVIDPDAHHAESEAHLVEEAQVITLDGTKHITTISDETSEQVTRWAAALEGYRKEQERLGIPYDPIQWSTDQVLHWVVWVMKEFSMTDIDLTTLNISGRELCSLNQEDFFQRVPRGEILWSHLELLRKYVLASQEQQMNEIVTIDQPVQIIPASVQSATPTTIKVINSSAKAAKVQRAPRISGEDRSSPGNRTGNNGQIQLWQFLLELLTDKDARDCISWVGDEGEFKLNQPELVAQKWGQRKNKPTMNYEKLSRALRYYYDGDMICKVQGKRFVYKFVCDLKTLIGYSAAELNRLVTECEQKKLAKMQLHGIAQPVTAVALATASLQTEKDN
The procedure, abridged:
as §1

Assay [4] addresses T4, ERG (Homo sapiens, UniProt P11308 1-479).
T4 sequence: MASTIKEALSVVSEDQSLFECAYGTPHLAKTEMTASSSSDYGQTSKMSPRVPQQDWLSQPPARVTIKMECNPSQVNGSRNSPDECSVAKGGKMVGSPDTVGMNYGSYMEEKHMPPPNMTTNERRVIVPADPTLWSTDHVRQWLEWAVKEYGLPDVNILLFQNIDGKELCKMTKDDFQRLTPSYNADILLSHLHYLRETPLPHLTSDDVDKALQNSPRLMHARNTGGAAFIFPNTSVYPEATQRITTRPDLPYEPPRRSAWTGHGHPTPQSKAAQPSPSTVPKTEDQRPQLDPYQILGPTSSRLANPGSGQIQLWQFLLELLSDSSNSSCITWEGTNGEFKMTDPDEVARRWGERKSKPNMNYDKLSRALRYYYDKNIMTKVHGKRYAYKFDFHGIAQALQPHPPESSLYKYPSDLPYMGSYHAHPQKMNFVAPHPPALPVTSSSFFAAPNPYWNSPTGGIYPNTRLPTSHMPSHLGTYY
The procedure, abridged:
as §1

In assay [5] the target is ELF1 (Homo sapiens, UniProt P32519 1-619). The procedure, abridged:
as §1

In assay [6] the target is T5, EHF (Homo sapiens, UniProt Q9NZC4 1-300).
T5 sequence: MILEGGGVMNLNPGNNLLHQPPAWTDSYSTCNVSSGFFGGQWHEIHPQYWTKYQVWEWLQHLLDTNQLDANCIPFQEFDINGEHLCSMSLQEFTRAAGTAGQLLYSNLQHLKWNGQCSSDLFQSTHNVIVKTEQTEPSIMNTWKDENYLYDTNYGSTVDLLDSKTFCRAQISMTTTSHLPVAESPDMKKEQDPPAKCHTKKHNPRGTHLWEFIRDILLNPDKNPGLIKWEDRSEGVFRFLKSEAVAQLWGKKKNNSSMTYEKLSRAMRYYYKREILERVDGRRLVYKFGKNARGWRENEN
The procedure, abridged: as §1

Assay [7] addresses SPI1 (Homo sapiens, UniProt P17947 1-270). The gist of the method:
as §1

In assay [8] the target is SPIB (Homo sapiens, UniProt Q01892 1-262). The procedure, abridged: as §1
Sequence of SPIB (Q01892 whole entry): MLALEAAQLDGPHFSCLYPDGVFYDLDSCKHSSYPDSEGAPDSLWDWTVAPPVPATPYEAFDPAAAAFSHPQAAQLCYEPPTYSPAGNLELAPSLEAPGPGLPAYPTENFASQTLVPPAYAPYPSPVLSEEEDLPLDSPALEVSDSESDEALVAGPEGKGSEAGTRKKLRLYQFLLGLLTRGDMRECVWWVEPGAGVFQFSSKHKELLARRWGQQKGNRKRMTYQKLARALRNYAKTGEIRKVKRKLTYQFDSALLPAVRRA
The target of assay [9] is T6, ELK3 (Homo sapiens, UniProt P41970 1-407).
T6 sequence: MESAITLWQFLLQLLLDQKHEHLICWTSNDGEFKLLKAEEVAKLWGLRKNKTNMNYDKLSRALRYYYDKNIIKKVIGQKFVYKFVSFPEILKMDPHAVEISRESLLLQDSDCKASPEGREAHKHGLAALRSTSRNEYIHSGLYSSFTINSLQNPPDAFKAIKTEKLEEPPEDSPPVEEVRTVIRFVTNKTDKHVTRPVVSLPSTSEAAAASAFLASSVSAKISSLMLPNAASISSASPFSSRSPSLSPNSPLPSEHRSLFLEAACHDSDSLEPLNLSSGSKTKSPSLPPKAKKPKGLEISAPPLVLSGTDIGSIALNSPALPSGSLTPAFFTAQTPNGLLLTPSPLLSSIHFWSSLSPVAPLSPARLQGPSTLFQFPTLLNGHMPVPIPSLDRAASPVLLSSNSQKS
The gist of the method: as §1

Assay [10] has as its target T7, FEV (Homo sapiens, UniProt Q99581 1-238).
T7 sequence: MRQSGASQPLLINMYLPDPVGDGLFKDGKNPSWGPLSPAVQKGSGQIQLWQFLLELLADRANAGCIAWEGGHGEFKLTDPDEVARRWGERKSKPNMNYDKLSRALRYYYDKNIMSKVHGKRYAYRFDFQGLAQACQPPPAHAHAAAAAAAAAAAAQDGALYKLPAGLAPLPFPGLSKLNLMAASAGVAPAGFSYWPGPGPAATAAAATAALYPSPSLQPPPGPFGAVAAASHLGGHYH
The procedure, abridged:
as §1

Assay [11] has as its target ETV5 (Homo sapiens, UniProt P41161 1-510). The procedure, abridged: as §1
Assay [12] has as its target T8, SPIC (Homo sapiens, UniProt Q8N5J4 1-248).
T8 sequence: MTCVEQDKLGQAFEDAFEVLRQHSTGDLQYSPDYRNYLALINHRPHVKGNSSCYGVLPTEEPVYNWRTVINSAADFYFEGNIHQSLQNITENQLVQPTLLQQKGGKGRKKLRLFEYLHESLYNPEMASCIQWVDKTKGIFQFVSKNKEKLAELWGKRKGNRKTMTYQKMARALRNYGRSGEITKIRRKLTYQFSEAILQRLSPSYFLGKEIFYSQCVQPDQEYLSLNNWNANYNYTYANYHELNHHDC
The gist of the method: as §1

The target of assay [13] is ELF4 (Homo sapiens, UniProt Q99607 1-663). The procedure, abridged:
as §1

For assay [14], the target named is T9, ELK4 (Homo sapiens, UniProt P28324-2 1-405).
T9 sequence: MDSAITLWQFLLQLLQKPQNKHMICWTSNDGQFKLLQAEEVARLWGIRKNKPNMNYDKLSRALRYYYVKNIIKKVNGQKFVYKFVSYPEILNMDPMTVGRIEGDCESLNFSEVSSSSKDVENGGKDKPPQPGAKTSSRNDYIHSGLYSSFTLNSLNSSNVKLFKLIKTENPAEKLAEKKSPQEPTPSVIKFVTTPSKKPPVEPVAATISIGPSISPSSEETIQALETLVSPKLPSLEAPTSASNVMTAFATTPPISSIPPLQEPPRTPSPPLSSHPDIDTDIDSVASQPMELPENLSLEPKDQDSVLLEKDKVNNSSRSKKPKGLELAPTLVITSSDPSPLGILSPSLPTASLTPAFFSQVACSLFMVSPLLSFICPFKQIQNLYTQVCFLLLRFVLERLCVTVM
The gist of the method:
as §1

Assay [15] addresses T10, ETV2 (Homo sapiens, UniProt O00321 1-342).
T10 sequence: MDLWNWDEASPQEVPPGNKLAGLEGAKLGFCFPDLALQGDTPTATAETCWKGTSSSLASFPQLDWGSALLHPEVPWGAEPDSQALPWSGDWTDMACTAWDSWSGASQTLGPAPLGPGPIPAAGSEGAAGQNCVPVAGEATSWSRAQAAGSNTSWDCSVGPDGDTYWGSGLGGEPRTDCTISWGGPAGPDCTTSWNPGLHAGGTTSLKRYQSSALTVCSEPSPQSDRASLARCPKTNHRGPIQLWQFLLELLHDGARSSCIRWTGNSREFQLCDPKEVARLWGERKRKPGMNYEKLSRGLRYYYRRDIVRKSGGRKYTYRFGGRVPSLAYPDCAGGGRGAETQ
The gist of the method:
as §1

Assay [16] deals with T11, ELF3 (Homo sapiens, UniProt P78545 1-371).
T11 sequence: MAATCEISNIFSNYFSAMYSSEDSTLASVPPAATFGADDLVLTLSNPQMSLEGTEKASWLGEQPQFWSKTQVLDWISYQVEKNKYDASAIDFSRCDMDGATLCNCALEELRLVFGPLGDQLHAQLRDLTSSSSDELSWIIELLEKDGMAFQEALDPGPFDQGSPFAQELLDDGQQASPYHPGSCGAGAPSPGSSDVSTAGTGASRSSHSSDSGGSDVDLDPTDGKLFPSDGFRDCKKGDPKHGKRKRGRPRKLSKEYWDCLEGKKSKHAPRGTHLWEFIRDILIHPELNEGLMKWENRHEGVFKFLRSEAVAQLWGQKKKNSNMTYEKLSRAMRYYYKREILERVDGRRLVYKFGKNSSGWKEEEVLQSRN
The gist of the method:
as §1

Assay [17] addresses ETV1 (Homo sapiens, UniProt P50549 1-477). The gist of the method: as §1

Sequence of ETV1 (P50549 whole entry): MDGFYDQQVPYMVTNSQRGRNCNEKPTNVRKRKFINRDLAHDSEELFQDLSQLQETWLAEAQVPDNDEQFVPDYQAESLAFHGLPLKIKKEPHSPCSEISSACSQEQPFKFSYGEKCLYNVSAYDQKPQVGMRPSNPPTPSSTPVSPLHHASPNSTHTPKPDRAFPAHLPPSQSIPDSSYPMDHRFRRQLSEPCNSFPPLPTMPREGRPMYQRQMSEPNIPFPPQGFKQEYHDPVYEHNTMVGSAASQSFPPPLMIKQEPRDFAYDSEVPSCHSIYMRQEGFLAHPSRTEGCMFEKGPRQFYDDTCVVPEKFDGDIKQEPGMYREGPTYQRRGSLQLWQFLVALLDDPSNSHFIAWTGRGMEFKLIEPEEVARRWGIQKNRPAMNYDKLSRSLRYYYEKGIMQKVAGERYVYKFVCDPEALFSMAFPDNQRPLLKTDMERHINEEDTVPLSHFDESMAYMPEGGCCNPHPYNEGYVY
Sequence of ETV5 (P41161 whole entry): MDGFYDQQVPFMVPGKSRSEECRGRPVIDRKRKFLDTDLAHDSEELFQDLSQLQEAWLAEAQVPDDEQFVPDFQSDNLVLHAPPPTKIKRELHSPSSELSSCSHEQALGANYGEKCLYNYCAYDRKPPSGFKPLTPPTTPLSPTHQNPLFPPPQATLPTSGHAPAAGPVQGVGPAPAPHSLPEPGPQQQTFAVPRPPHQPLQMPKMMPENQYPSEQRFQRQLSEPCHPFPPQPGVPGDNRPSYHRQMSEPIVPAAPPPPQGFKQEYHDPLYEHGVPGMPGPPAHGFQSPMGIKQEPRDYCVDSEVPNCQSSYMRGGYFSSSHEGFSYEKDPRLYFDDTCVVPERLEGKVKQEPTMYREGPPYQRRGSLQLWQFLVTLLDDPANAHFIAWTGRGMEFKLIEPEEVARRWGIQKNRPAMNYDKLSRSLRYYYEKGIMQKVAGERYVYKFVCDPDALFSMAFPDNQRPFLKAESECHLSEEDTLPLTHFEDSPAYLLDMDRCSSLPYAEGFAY
Sequence of ELF4 (Q99607 whole entry): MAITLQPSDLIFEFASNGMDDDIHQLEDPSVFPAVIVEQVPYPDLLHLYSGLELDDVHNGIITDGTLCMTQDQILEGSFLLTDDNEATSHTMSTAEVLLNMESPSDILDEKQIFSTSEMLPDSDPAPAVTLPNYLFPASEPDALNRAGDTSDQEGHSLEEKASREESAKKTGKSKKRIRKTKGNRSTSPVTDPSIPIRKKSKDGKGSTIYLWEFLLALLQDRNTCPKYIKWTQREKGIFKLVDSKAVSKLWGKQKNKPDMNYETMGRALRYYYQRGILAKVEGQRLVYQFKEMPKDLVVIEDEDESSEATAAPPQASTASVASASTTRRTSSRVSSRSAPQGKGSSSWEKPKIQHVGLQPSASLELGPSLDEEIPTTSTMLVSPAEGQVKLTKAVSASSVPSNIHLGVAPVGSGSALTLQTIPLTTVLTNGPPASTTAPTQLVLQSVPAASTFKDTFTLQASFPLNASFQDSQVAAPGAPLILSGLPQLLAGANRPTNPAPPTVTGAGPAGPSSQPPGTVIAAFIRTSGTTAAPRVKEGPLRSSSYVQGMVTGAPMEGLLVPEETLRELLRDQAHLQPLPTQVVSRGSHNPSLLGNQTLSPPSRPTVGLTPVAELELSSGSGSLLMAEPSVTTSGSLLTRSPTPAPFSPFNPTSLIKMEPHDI
Sequence of ELF1 (P32519 whole entry): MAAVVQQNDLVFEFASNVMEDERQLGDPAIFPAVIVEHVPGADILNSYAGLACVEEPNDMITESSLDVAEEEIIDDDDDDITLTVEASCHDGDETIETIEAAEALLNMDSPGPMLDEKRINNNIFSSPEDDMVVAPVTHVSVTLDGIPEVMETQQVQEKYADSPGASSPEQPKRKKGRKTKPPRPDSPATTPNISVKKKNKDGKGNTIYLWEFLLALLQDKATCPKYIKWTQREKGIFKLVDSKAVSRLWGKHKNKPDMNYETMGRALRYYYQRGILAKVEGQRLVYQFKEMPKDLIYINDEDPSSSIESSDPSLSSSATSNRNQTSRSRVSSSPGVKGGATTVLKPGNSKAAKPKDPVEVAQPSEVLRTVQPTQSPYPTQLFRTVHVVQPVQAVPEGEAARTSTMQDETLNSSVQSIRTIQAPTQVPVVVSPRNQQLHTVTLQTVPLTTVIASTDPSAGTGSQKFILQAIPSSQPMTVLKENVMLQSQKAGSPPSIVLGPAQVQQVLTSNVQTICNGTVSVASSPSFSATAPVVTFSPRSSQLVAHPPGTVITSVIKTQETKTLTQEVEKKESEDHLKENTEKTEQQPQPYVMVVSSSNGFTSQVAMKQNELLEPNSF

Take CGGCAT: the binding signal in assay [1] was 1.07 fold enrichment (6-mer frequency, TF over GST control); in assay [2], 1.13 fold enrichment (6-mer frequency, TF over GST control); in [3], 1.07 fold enrichment (6-mer frequency, TF over GST control); in assay [4] it was 1.11 fold enrichment (6-mer frequency, TF over GST control); in [5], 1.08 fold enrichment (6-mer frequency, TF over GST control); in [6], 1.09 fold enrichment (6-mer frequency, TF over GST control). Also, the binding signal in assay [7] is 1.13 fold enrichment (6-mer frequency, TF over GST control); in assay [8] it was 1.19 fold enrichment (6-mer frequency, TF over GST control); in [9], 1.09 fold enrichment (6-mer frequency, TF over GST control); in assay [10], 1.09 fold enrichment (6-mer frequency, TF over GST control); in [11], 1.13 fold enrichment (6-mer frequency, TF over GST control); in assay [12], 1.18 fold enrichment (6-mer frequency, TF over GST control). The binding signal in assay [13] was 1.06 fold enrichment (6-mer frequency, TF over GST control); in assay [14] it was 1.1 fold enrichment (6-mer frequency, TF over GST control); in assay [15], 1.25 fold enrichment (6-mer frequency, TF over GST control); in assay [16] it was 1.02 fold enrichment (6-mer frequency, TF over GST control); in assay [17] it was 1.19 fold enrichment (6-mer frequency, TF over GST control).
Take GCACCC: the binding signal in assay [1] was 1.21 fold enrichment (6-mer frequency, TF over GST control); in assay [2] it was 1.25 fold enrichment (6-mer frequency, TF over GST control); in assay [3] it was 1.25 fold enrichment (6-mer frequency, TF over GST control); in assay [4], 1.17 fold enrichment (6-mer frequency, TF over GST control); in [5], 1.16 fold enrichment (6-mer frequency, TF over GST control); in [6], 1.01 fold enrichment (6-mer frequency, TF over GST control). Besides, the binding signal in assay [7] is 1.18 fold enrichment (6-mer frequency, TF over GST control); in assay [8] it was 1.2 fold enrichment (6-mer frequency, TF over GST control); in [9], 1.14 fold enrichment (6-mer frequency, TF over GST control); in assay [10], 1.12 fold enrichment (6-mer frequency, TF over GST control); in [11] it was 1.11 fold enrichment (6-mer frequency, TF over GST control); in [12], 1.3 fold enrichment (6-mer frequency, TF over GST control). In addition, the binding signal was 1.22 fold enrichment (6-mer frequency, TF over GST control) in assay [13]; 1.33 fold enrichment (6-mer frequency, TF over GST control) in assay [14]; 1.28 fold enrichment (6-mer frequency, TF over GST control) in assay [15]; 1.25 fold enrichment (6-mer frequency, TF over GST control) in assay [16]; 1.15 fold enrichment (6-mer frequency, TF over GST control) in [17].
